# Results: PubChem BioAssay AID1347076 (National Center for Advancing Translational Sciences (NCATS), 2019)
# About 13,000 (3.2%) of roughly 400,000 compounds were called active. Another 18% or so got no clear call; they are omitted. The sample holds actives, similar compounds and a random draw of the others, so the mix is not that of the screen. Unmarked numbers belong to inactive results. The call rests on the fitted dose curve; in most records, active means well fitted cell-killing curve with a large enough effect; inconclusive means small, poorly fitted or top-dose-only effect, or effect the other way; inactive means flat fitted curve, though single readings scatter.
# Experiment: qHTS assay for MDR1-selective chemotherapeutics: Primary screen using the drug-selected MDR subline cells KB-V1; further: nearly all actives have a fitted effect of over 60% in size
# Conditions: KB-V1 MDR cells viability, CellTiter-Glo, 72 h; series mostly up to 46.1 µM; activity change, negative = cytotoxicity: at the top concentration
# How it was run: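 Cytotoxicity toward P-gp-expressing KB-V1 cells was determined as loss of CellTiter-Glo luminescence after 72 h at 37 degrees C. Compounds were tested in quantitative HTS format across a concentration range, with curves fitted to normalized data.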
# On the % scale 0 is the no-effect control and ±100 the full control effect; potency means the concentration at half of the fitted maximal effect.
SMILES,"activity change, negative = cytotoxicity",Potency
COc1ccc(C(=O)Oc2cc(/C=N/NS(=O)(=O)c3ccc(C)cc3)ccc2OC)cc1,,14.6 µM (active)
CN(c1ccccc1)S(=O)(=O)c1ccc(C(=O)NCc2cccnc2)cc1,-8.64%,
COc1cccc(NC(=O)CSc2cc(=O)n(C)c3ccc(Cl)cc23)c1,-14.4%,
Cc1cc(C(=O)N2CCCC2(C)C(=O)O)c(C)o1 (stereo not given),2.01%,
Cn1c(=O)n(C)c2cc(S(=O)(=O)N3CCCc4ccccc43)ccc21,,8.2 µM (active)
Nc1nc(N)c(N=O)c(N)n1,0.0458%,
Cc1ccc(OCC(=O)NNC(=S)NCc2ccccc2)cc1,2.82%,
CCCCOc1ccc(CNC(=O)c2ccc3c(c2)N(C)C(=O)C2CCCCN32)cc1 (stereo not given),11.8%,
CCCNC(=O)C1(C)CCN1C(=O)Cc1ccc(-c2ccccc2)cc1 (stereo not given),-9.32%,
COc1ccc(C(C)C)cc1-c1ccc2nncn2c1,0.562%,
CCOc1ccc(NC(=O)Nc2cc(C)ccc2OC)cc1,,14.6 µM (active)
CC(C)CNS(=O)(=O)c1ccc(CCC(=O)NCc2ccc(Cl)cc2)cc1,-5.32%,
C=C1C(=O)[C@]23C[C@H]1CCC2[C@@]1(C)C(C[C@@H]3O)[C@](C)(C(=O)O)CC[C@@H]1O (stereo not given in full),-2.82%,
O=C1CC2(CCCCC2)Oc2ccc(OCC(=O)N3CCOCC3)cc21,,11.6 µM (active)
Cc1ccc(Cc2cnc(NC(=O)/C(C#N)=C/c3ccc(-c4cccc([N+](=O)[O-])c4)o3)s2)cc1,,18.4 µM (active)
Cc1cc([N+](=O)[O-])ccc1NCc1cccc([N+](=O)[O-])c1,-4.27%,
CN(c1ccccc1)S(=O)(=O)c1ccc(C(=O)NCCc2ccccc2)cc1,,inactive
COc1cccc(CNC(=O)CSc2c3c(nc4cc(Cl)ccc24)CCCC3)c1,-15.6%,
O=C(O)c1ccccc1-c1cccc2nncn12,0.0342%,
O=C(CCC(=O)N1CCN(S(=O)(=O)c2ccccc2)CC1)NC1CCCc2ccccc21 (stereo not given),-9.17%,
CCCC(=O)N1CCN(c2nc3c(OC)ccc(C)c3s2)CC1,-4.94%,
O=C(C=CC(=O)Nc1ccc(F)cc1F)Nc1ccc(F)cc1F,1.29%,
COc1cccc(C(=O)Nc2cccnc2)c1OC,8.39%,
OC(CNCC1CCCO1)Cn1c2ccc(Br)cc2c2cc(Br)ccc21 (stereo not given),,23.1 µM (active)
CCN(CC)C(=O)C(C)N1c2cccc3cccc(c23)S1(=O)=O (stereo not given),-11.9%,

SMILES,"activity change, negative = cytotoxicity",Potency
CC(C)Nc1ncnc2c1nnn2Cc1ccccc1,-10.4%,
CCCCN(CCCNC(=O)c1cc(Nc2ccccc2OC)nc2ccccc12)c1ccccc1,14.8%,
C[C@H]1CN([C@@H](C)CO)S(=O)(=O)c2ccc(-c3cccc(F)c3)cc2O[C@@H]1CN(C)C,-17.3%,
Cc1ccc(C)c2[nH]c(=O)c(CCNC(=O)c3cccs3)cc12,-0.813%,
C=CCn1c(CCc2ccc(OC(C)C)cc2)n[nH]c1=S,-20.5%,
C/C(=C\c1ccccc1)C1NC(=O)c2c(sc3c2CCCC3)N1 (stereo not given),0%,
Cc1cccc(NC(=O)C2CCN(C(=O)NC3CCCCC3)CC2)c1,-27.3%,
O=C(C1CCC1)N1CCN(c2ccccc2)CC1,3.49%,
COc1ccc(OC)c(Cc2nnc(CCC(=O)NC3CCCC3)o2)c1,-5.46%,
O=C(NOCc1ccccc1)c1cccc([N+](=O)[O-])c1,-0.0129%,
CCCCCc1c(Cc2ccccc2)ncn1CCc1ccccc1OC,-27.9%,
Cc1cccc(NC(=O)N(Cc2cc3cc(C)cc(C)c3[nH]c2=O)CC2COCCO2)c1 (stereo not given),6.39%,
COc1ccc(C2CC(c3cccs3)=NN2C(=O)CCC(=O)O)cc1OC (stereo not given),13.5%,
C[C@@H]1CN([C@@H](C)CO)C(=O)CCCn2cc(nn2)CO[C@H]1CN(C)S(=O)(=O)c1ccc(-n2cccn2)cc1,9.14%,
O=C(NCC(c1cccs1)N1CCOCC1)c1cc(-c2ccccn2)nc2ccccc12 (stereo not given),-21.1%,
O=C(c1ccc2c(c1)N(Cc1ccccc1F)C(=O)c1ccccc1S2(=O)=O)N1CCOCC1,-15.2%,
O=NN(CCCl)C(=O)NCCc1cccc[n+]1[O-],18.4%,
CC1CCCN(CC(O)COCc2ccccc2)C1 (stereo not given),6.78%,
Cc1ccc(S(=O)(=O)N2CCOCC2)cc1C(=O)NC(=S)N(Cc1ccccc1)C(C)C,,11.6 µM (active)
CC(C)Cn1cc(-c2cncc3nccn23)cn1,3.33%,
COc1ccccc1NC(=O)COC(=O)COc1ccccc1F,14.3%,
S=c1[nH]c(=S)c2n[nH]nc2[nH]1,-23.8%,
Cc1c(NS(=O)(=O)c2cccc(C(=O)Nc3ccc(SC(F)F)cc3)c2)c(=O)n(-c2ccccc2)n1C,,5.17 µM (active)
O=C(NCc1nnnn1-c1ccc(Cl)cc1)c1ccc2c(c1)OCO2,-9.69%,
COc1ccc(N2C(=O)C(CC(=O)Nc3ccc(F)cc3)N(CCc3cccs3)C2=O)cc1 (stereo not given),,18.4 µM (active)
